Laboratory results published in PubChem BioAssay (Tox21).
Results filed as inconclusive are left out. Where a call stands in place of a potency, no number is given. The source made the active and inactive calls. Calls come from the whole dose curve; as a rule, active = well fitted inhibition curve with a large enough effect in the signal ratio in the repeat runs, with a control signal flat; inconclusive = weak or mixed curves, or effect the other way; inactive = flat fitted curve, though single readings scatter; the % refers to the signal ratio.

What follows are molecules tested against D(2) dopamine receptor (Homo sapiens) (UniProt P14416) (assay: Dopamine D2 receptor (DRD2) small molecule antagonists, cell-based qHTS assay (AID 1963595)). Details: HEK293-DRD2 cAMP HTRF antagonist mode; series mostly up to 92.4 µM.
Procedure, shortened: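 In this cell-based antagonist screen, compounds act for 10 min at room temperature before a 30 min challenge with 12 nM quinpirole and 200 nM NKH477. cAMP is quantified by HTRF competition in DRD2-HEK293 cells containing 0.1 mM Ro20-1724.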

Sequence of D(2) dopamine receptor (Homo sapiens) (P14416 whole entry, looked up): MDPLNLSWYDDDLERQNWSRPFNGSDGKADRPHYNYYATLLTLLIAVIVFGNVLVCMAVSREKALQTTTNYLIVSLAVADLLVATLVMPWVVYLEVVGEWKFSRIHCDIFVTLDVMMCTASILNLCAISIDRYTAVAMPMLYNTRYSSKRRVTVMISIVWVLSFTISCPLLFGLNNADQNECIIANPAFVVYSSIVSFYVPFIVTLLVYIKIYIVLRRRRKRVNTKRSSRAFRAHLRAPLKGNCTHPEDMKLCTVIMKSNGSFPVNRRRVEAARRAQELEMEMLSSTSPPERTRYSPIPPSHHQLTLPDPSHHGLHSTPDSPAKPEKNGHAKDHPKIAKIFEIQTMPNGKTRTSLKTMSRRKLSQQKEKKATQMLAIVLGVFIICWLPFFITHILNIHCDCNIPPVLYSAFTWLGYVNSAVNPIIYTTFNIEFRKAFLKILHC

**Q.** For COc1cc([N+](=O)[O-])ccc1N, which Potency is on record?
**A.** Its Potency is “inactive”.

**Q.** How did the Potency turn out when Cc1c(C(=O)NN2CCCCC2)nn(-c2ccc(Cl)cc2Cl)c1-c1ccc(Cl)cc1 was run?
**A.** Its Potency is “inactive”.

**Q.** CSc1ccc(/C=C2/C(C)=C(CC(=O)O)c3cc(F)ccc32)cc1 was tested. Which Potency did it give?
**A.** Its Potency is “inactive”.

**Q.** Which Potency does the source give for CC(C)C(OC(=O)c1ccccc1)C(C)(C)COC(=O)c1ccccc1 (configuration not stated) here?
**A.** The Potency was “inactive”.

**Q.** How did the activity change, negative = inhibition turn out when CN(C)C(=O)NC1(c2ccccc2)CCN(CCC[C@]2(c3ccc(Cl)c(Cl)c3)CCCN(C(=O)c3ccccc3)C2)CC1 was run?
**A.** Its activity change, negative = inhibition is 3.81% [at 18.9 µM] (inactive).

**Q.** Clc1ccc(Cn2c(CN3CCCC3)nc3ccccc32)cc1 was tested. Which Potency did it give?
**A.** The Potency was “inactive”.

**Q.** For O=C1CCCCCN1SSN1CCCCCC1=O, which Potency is on record?
**A.** The Potency was “inactive”.

**Q.** CC(COc1ccc(C(C)(C)C)cc1)OS(=O)OCCCl (configuration not stated) was tested. Which Potency did it give?
**A.** Its Potency is “inactive”.

**Q.** c1ccc(-c2ccc(C(c3ccccc3)n3ccnc3)cc2)cc1 (configuration not stated) was tested. Which Potency did it give?
**A.** The Potency was “inactive”.

**Q.** For Cc1onc(-c2c(Cl)cccc2Cl)c1C(=O)N[C@@H]1C(=O)N2[C@@H]1SC(C)(C)[C@@H]2C(=O)O, which Potency is on record?
**A.** Its Potency is “inactive”.

**Q.** With Cc1ccc(N/N=c2\c(=O)cc/c(=N\Nc3ccc(S(=O)(=O)O)cc3)c2=O)c(C)c1 as the molecule, how does the Potency read?
**A.** Its Potency is “inactive”.

**Q.** CCCCC(CC)CN1CN(CC(CC)CCCC)CC(C)(N)C1 (configuration not stated) was tested. Which Potency did it give?
**A.** The Potency was “inactive”.
